Laboratory results reported in PubChem BioAssay (NCI).
The panel holds about 83,000 compounds, 20% with a hit somewhere; the sample as a whole holds those more often.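 96-well plates, one dose, 48 hours. Percent growth reported; active if below 10.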 Values without a mark were called inactive. The source made the active and inactive calls.

Legend:
Test in all cases: NCI-60 one-dose screen, 48 h (100 = growth as untreated, 0 = no growth, -100 = all killed)
Conditions in all cases: 10 µM
NCI-H23 lung = tested on: NCI-H23 lung
NCI-H226 lung = tested on: NCI-H226 lung
NCI-H460 lung = tested on: NCI-H460 lung
NCI-H522 lung = tested on: NCI-H522 lung
A549/ATCC NSCLC = tested on: A549/ATCC NSCLC
786-0 renal = tested on: 786-0 renal
COLO 205 colon = tested on: COLO 205 colon
DU-145 prostate = tested on: DU-145 prostate
K-562 leukemia = tested on: K-562 leukemia
MALME-3M melanoma = tested on: MALME-3M melanoma
MDA-MB-231 breast = tested on: MDA-MB-231 breast
RXF 393 renal = tested on: RXF 393 renal
SF-268 CNS = tested on: SF-268 CNS
SF-295 CNS = tested on: SF-295 CNS
SF-539 CNS = tested on: SF-539 CNS
M14 melanoma = tested on: M14 melanoma
HOP-92 NSCLC = tested on: HOP-92 NSCLC
UACC-257 melanoma = tested on: UACC-257 melanoma

Row | SMILES | growth (NCI-H23 lung) | growth (NCI-H226 lung) | growth (NCI-H460 lung) | growth (NCI-H522 lung) | growth (A549/ATCC NSCLC) | growth (786-0 renal) | growth (COLO 205 colon) | growth (DU-145 prostate) | growth (K-562 leukemia) | growth (MALME-3M melanoma) | growth (MDA-MB-231 breast) | growth (RXF 393 renal) | growth (SF-268 CNS) | growth (SF-295 CNS) | growth (SF-539 CNS) | growth (M14 melanoma) | growth (HOP-92 NSCLC) | growth (UACC-257 melanoma)
1 | Nc1nc(-c2cccnc2)nc2c1sc(=S)n2-c1ccccc1 | 103% | 95.8% | 97.2% | 83.4% | 76.2% | 98.7% | 108% | 103% | 106% | 112% | 65.2% | 100% | 96% | 111% | 103% | 106% |  | 
2 | CCCCC(CC)CN=C(N)NC(N)=NCCCCCCN=C(N)NC(N)=NCC(CC)CCCC (stereo unspecified) | -80% (active) | -63.1% (active) | -71.3% (active) |  | -87.1% (active) | -31.2% (active) | -79.8% (active) | -98.1% (active) |  | -73% (active) | -84.6% (active) | -43.5% (active) | -82.8% (active) | -84.8% (active) | -76.9% (active) | -65.1% (active) | -53.9% (active) | -47.1% (active)
3 | CCCCCCCCCCCCCCCCCC[n+]1ccc2c(C)c3c(c(C)c2c1)c1cc(O)ccc1n3CC | 4.06% (active) | 58% | 6.93% (active) | 29.2% | 13.9% | 5.53% (active) | -46.6% (active) | 40.4% | 9.4% (active) | -55.2% (active) | 19% | -7.68% (active) | 4.77% (active) | -1.22% (active) | -21.2% (active) | -2.39% (active) |  | 
4 | N#Cc1c(-c2ccc(Cl)cc2)cc(-c2cc(O)ccc2O)nc1N | 11.2% | 94.8% | 5.46% (active) | -8.49% (active) | 40% | -4.38% (active) | 97.5% | 21.7% | 29.1% | 30.2% | -5.89% (active) | 15.7% | 31.9% | 75.6% | -1.42% (active) | 2.5% (active) |  | 
5 | Nc1ccc(-c2cccs2)cc1NC(=O)c1ccc(CCCC(=O)Nc2ccc(C3CC3N)cc2)cc1 (stereo unspecified) | 86.3% | 108% | 38% | 53.6% | 72.1% | -48% (active) | 73.9% | 84.6% | -30.7% (active) | 75.1% | 47.1% | 77% | 104% | 84% | 77% | 70.8% |  | 
6 | OC[C@H]1OC([S-])[C@H](O)[C@@H](O)[C@@H]1O.[Au+] (stereo partly specified) | 77.2% | 103% | 110% |  | 95.7% | 87.3% | 114% | 111% |  | 137% | 70% | 93.2% | 88.2% | 113% | 84.3% | 81.6% | 75.6% | 90%
7 | COc1ccc(Nc2cnc3cc(NS(=O)(=O)c4ccc(C)cc4)ccc3n2)cc1 | 86.5% | 94% | 84.4% | 36.1% | 66.2% | 97% | 96.4% | 102% | 24.2% | 74.1% | 67.6% | 100% | 88.1% | 75% | 80.9% | 75.8% |  | 73.3%
8 | COc1ccc(-c2nnc(SCC(=O)Nc3ccc(C(=O)/C=C/c4ccccc4)cc3)n2-c2ccccc2)cc1OC | 80.8% | 50.4% | 37.1% | 53.8% | 51.9% | 67.1% | 56.1% | 50.4% | 37.2% | 36.4% | 73.4% | 72.4% | 84.8% | 106% | 0.289% (active) | 57.7% |  | 72.4%
9 | CCOC(=O)CSc1nc(-c2cc(OC)ccc2OC)cc(-c2ccc(OC)cc2)c1C#N | 87% | 86.4% | 66.6% | 55.8% | 61.6% | 71.9% | 101% | 75.2% | 106% | 98.8% | 83.9% | 70.3% | 73.9% | 70.3% | 64.6% | 76.9% |  | 
